Reference: PubChem BioAssay (NCATS)
Records with an inconclusive call do not appear. Active and inactive are the calls of the source. Unless noted, calls come from the whole dose curve; as a rule, active = well fitted curve in the direction sought with a large enough effect; inconclusive = small, poorly fitted or top-dose-only effect, or another doubt; inactive = no such curve, though single readings can be large; an effect the other way counts as inactive or inconclusive. Where a SMILES comes first, the peptide text is derived from it. Bridges are numbered along the chain shown (N, C = ends). [ ]: non-standard residue; d: D form. hArg = N=C(N)NCCCC[C@H](N)C(=O)O; Mpa = O=C(O)CCS

Tests used:
[1] = system: Tov-21-G; experiment: Primary qHTS to identify gynecologic anti-cancer compounds using libraries of approved drugs and bioactive compounds (AID 1345084); conditions: Gynecologic cancer cell panel viability, ATPlite luminescence, 48 h; series mostly up to 57.5 µM; note: % is set by controls: 0 for no effect and ±100 for the full control effect; nearly all actives have a fitted effect of over 55% in size
Outline: (§1)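 Five-point cytotoxicity, 48 h drug exposure at 37 C, 5% CO2, on cells seeded 16 h beforehand. ATP content read by ATPlite luminescence.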

[2] = system: Tov112D; experiment: as above; conditions: Gynecologic cancer cell panel viability, ATPlite luminescence, 48 h; series mostly up to 57.5 µM
Outline: as §1

[3] = Drug repurposing screens with cells derived from glioblastoma tumor samples (AID 1345199); conditions: GBM patient neurospheres viability, ATP luminescence, 48 h; note: nearly all actives have a fitted effect of over 40% in size; note: potency is the fitted concentration of half-maximal effect; for activity, negative = cell killing: % is set by controls: 0 for no effect and ±100 for the full control effect
Outline: (§2)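 Primary testing used CD133+ neurospheres from four GBM patients, seven concentrations, 48 h exposure and ATP-based viability; confirmation added three slower-growing patient lines.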

[4] = system: astro; experiment: as above; conditions: viability, ATP luminescence, 48 h; series mostly up to 45.9 µM
Outline: as §2

[5] = target: Nuclear receptor subfamily 1 group I member 2 (Rattus norvegicus) (UniProt Q9R1A7); experiment: qHTS assay for small molecule activators of the rat pregnane X receptor (rPXR) signaling pathway (AID 651751; call rule not given here; note: 0% is about no effect); conditions: rPXR reporter cells, luciferase (One-Glo), 24 h
[6] = qHTS assay for small molecule activators of the human pregnane X receptor (PXR) signaling pathway (AID 720659; call rule not given here; note: 0% is about no effect)
[7] = qHTS assay to identify inhibitors of the type 1 interferon - major histocompatibility complex class I in skeletal muscle: Counter screen cell viability and HiBit confirmation (AID 1347412); conditions: iHSKM muscle cells + IFN-b, HiBiT or CellTiter-Glo, 24 h; Viability, at 45.9 µM (top of the series); note: % is set by controls: 0 for no effect and ±100 for the full control effect; nearly all actives have a fitted effect of over 60% in size
Outline: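 Human myoblast knock-in line, 4.0 ng/ml IFN-beta stimulation, 24 h compound treatment. Endpoints: HiBiT lytic luminescence (HLA-B level) and CellTiter Glo (ATP). Dosing 12 concentrations, 3-fold steps, 46 uM highest final.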

[8] = at 45.9 µM (top of the series), tumour line B
[9] = at 45.9 µM (top of the series), tumour line D
[10] = at 46 µM (top of the series), tumour line A
[11] = at 46.1 µM (top of the series), tumour line C
[12] = at 20 µM (top of the series), tumour line C
[13] = at 21.2 µM (top of the series), tumour line B
[14] = at 21.2 µM (top of the series), tumour line D
[15] = at 21.3 µM (top of the series), tumour line A

Sequence of Nuclear receptor subfamily 1 group I member 2 (Rattus norvegicus) (Q9R1A7 whole entry, looked up): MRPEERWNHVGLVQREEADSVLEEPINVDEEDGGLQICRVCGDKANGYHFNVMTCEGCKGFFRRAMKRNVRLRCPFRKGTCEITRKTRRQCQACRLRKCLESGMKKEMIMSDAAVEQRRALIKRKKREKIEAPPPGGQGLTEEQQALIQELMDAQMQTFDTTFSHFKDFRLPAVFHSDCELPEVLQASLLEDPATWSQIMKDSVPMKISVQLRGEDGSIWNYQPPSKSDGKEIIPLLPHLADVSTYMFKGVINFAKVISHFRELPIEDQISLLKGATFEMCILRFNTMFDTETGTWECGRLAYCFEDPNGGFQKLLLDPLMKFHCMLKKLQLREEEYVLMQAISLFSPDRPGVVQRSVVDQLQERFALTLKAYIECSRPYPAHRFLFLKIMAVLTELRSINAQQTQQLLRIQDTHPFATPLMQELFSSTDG

OCc1ccc(Cl)cc1Cl
inactive: outcome [1] | outcome [2] | activity, negative = cell killing [3, 8] -6.96% | activity, negative = cell killing [3, 9] -3.9% | activity, negative = cell killing [3, 10] -3.28% | activity, negative = cell killing [3, 11] 6.97% | outcome [4]

C[C@@H]1CCC[C@H](C)N1
inactive: outcome [1] | outcome [2] | activity, negative = cell killing [3, 12] -13.9% | activity, negative = cell killing [3, 13] -3.64% | activity, negative = cell killing [3, 14] -2.57% | activity, negative = cell killing [3, 15] -18% | outcome [4]

CCCNC(C)(C)COC(=O)c1ccccc1
inactive: outcome [1] | outcome [2] | activity, negative = cell killing [3, 8] -3.47% | activity, negative = cell killing [3, 9] 11.4% | activity, negative = cell killing [3, 10] -6.31% | activity, negative = cell killing [3, 11] 1.22% | outcome [4]

C/C=C1\[C@H]2C=C(C)C[C@]1(N)c1ccc(=O)[nH]c1C2
inactive: outcome [1] | outcome [2] | activity, negative = cell killing [3, 8] -6.65% | activity, negative = cell killing [3, 9] -6.44% | activity, negative = cell killing [3, 10] -18.8% | activity, negative = cell killing [3, 11] 3.14% | outcome [4]

O=C(/C=C/c1ccc(O)c(O)c1)O[C@@H]1C[C@@](OC(=O)/C=C/c2ccc(O)c(O)c2)(C(=O)O)C[C@@H](O)[C@@H]1O
active: Potency ([3]; tumour line A) 28.2 µM
inactive: outcome [1] | outcome [2] | activity, negative = cell killing [3, 8] 1.43% | activity, negative = cell killing [3, 9] -4.97% | activity, negative = cell killing [3, 11] -11.7% | outcome [4]

CC[N+](C)(CC)CCOC(=O)C1c2ccccc2Oc2ccccc21
inactive: outcome [1] | outcome [2] | activity, negative = cell killing [3, 8] -11.7% | activity, negative = cell killing [3, 9] 10.5% | activity, negative = cell killing [3, 10] -6.39% | activity, negative = cell killing [3, 11] -9.49% | outcome [4]

O=C(Cn1ccnc1[N+](=O)[O-])NCCO
inactive: outcome [1] | outcome [2] | activity, negative = cell killing [3, 8] -12.6% | activity, negative = cell killing [3, 9] -6.24% | activity, negative = cell killing [3, 10] -16.3% | activity, negative = cell killing [3, 11] -12.1% | outcome [4]

NC(=O)NC1NC(=O)NC1=O (centres undefined)
inactive: outcome [1] | outcome [2] | activity, negative = cell killing [3, 12] 1.99% | activity, negative = cell killing [3, 13] 4.84% | activity, negative = cell killing [3, 14] -17.3% | activity, negative = cell killing [3, 15] -7.96% | outcome [4]

NC(=O)CC[C@@H](N)C(=O)O
inactive: outcome [1] | outcome [2] | activity, negative = cell killing [3, 8] -5.88% | activity, negative = cell killing [3, 9] 12.3% | activity, negative = cell killing [3, 10] 4.73% | activity, negative = cell killing [3, 11] 1.46% | outcome [4]

O=C(O)c1ccccc1OP(=O)(O)O
inactive: outcome [1] | outcome [2] | activity, negative = cell killing [3, 8] -8.79% | activity, negative = cell killing [3, 9] 13.5% | activity, negative = cell killing [3, 10] -28.4% | activity, negative = cell killing [3, 11] -24.8% | outcome [4]

CCc1cccc(CC)c1NC(=O)CN(CC(=O)O)CC(=O)O
inactive: outcome [1] | outcome [2] | activity, negative = cell killing [3, 12] -11.2% | activity, negative = cell killing [3, 13] -2.25% | activity, negative = cell killing [3, 14] -7.08% | activity, negative = cell killing [3, 15] -26% | outcome [4]

NNC(=O)CP(=O)(c1ccccc1)c1ccccc1
inactive: outcome [1] | outcome [2] | activity, negative = cell killing [3, 8] -1.23% | activity, negative = cell killing [3, 9] -15% | activity, negative = cell killing [3, 10] -19.4% | activity, negative = cell killing [3, 11] -12.7% | outcome [4]

NC(=O)[C@@H]1CSSCCC(=O)N[C@@H](CCCCN=C(N)N)C(=O)NCC(=O)N[C@@H](CC(=O)O)C(=O)N[C@@H](Cc2c[nH]c3ccccc23)C(=O)N2CCC[C@H]2C(=O)N1 ([Mpa][hArg]GDWPC-NH2; disulfide 1-7)
inactive: outcome [1] | outcome [2] | activity, negative = cell killing [3, 8] 1.12% | activity, negative = cell killing [3, 9] 4.68% | activity, negative = cell killing [3, 10] -11% | activity, negative = cell killing [3, 11] -19.2% | outcome [4]

O=C(O)c1ccccc1C(=O)Nc1ccc(S(=O)(=O)Nc2nccs2)cc1
inactive: outcome [1] | outcome [2] | activity, negative = cell killing [3, 8] -6.87% | activity, negative = cell killing [3, 9] -3.34% | activity, negative = cell killing [3, 10] -31.1% | activity, negative = cell killing [3, 11] 1.95% | outcome [4]

CC(N)CCCC(C)(C)O (centres undefined)
inactive: outcome [1] | outcome [2] | activity, negative = cell killing [3, 8] -8.17% | activity, negative = cell killing [3, 9] -3.88% | activity, negative = cell killing [3, 10] -24.8% | activity, negative = cell killing [3, 11] -13.9% | outcome [4]

COc1ccccc1Oc1c(NS(=O)(=O)c2ccc(C(C)(C)C)cc2)nc(-c2ncccn2)nc1OCCO
inactive: outcome [1] | outcome [2] | activity, negative = cell killing [3, 8] -11.9% | activity, negative = cell killing [3, 9] -7.18% | activity, negative = cell killing [3, 10] -57.2% | activity, negative = cell killing [3, 11] -29.9% | outcome [4]

O=C(O)c1ccc(OCCCOc2ccc(C(=O)O)cc2)cc1
inactive: outcome [1] | outcome [2] | activity, negative = cell killing [3, 8] -4.79% | activity, negative = cell killing [3, 9] -29% | activity, negative = cell killing [3, 10] -33.4% | activity, negative = cell killing [3, 11] -12% | outcome [4]

CNc1c2c(nn1C)CCCC2
inactive: outcome [1] | outcome [2] | activity, negative = cell killing [3, 8] -7.34% | activity, negative = cell killing [3, 9] -0.633% | activity, negative = cell killing [3, 10] -5.91% | activity, negative = cell killing [3, 11] -14.3% | outcome [4]

COc1nccnc1NS(=O)(=O)c1ccc(N)cc1
inactive: outcome [1] | outcome [2] | activity, negative = cell killing [3, 8] 0.463% | activity, negative = cell killing [3, 9] -17.5% | activity, negative = cell killing [3, 10] -24.3% | activity, negative = cell killing [3, 11] -3.06% | outcome [4]

CC(C)C[C@@H](N)C(=O)O
inactive: outcome [1] | outcome [2] | activity, negative = cell killing [3, 8] 3.77% | activity, negative = cell killing [3, 9] 29.1% | activity, negative = cell killing [3, 10] 14.9% | activity, negative = cell killing [3, 11] -0.0622% | outcome [4]

CCOc1ccc(C(=O)OCCN(CC)CC)cc1
inactive: outcome [1] | outcome [2] | activity, negative = cell killing [3, 8] -7.64% | activity, negative = cell killing [3, 9] -13.5% | activity, negative = cell killing [3, 10] -29% | activity, negative = cell killing [3, 11] -17.9% | outcome [4]

COC(=O)c1cccnc1
inactive: outcome [1] | outcome [2] | activity, negative = cell killing [3, 8] -7.13% | activity, negative = cell killing [3, 9] -4.81% | activity, negative = cell killing [3, 10] -28.2% | activity, negative = cell killing [3, 11] 40.1% | outcome [4]

CCS(=O)(=O)CCn1c([N+](=O)[O-])cnc1C
inactive: outcome [1] | outcome [2] | activity, negative = cell killing [3, 12] -12.4% | activity, negative = cell killing [3, 13] -11.3% | activity, negative = cell killing [3, 14] 3.43% | activity, negative = cell killing [3, 15] -20.5% | outcome [4]

O=C1C(c2[nH]c3ccccc3c2O)=Nc2ccccc21
inactive: outcome [1] | outcome [2] | activity, negative = cell killing [3, 8] -10% | activity, negative = cell killing [3, 9] -9.74% | activity, negative = cell killing [3, 10] -34.1% | activity, negative = cell killing [3, 11] -13.3% | outcome [4] | max response [5] 2.85% | outcome [6]

CCCCCC(N)=O
inactive: outcome [1] | outcome [2] | activity, negative = cell killing [3, 8] -6.65% | activity, negative = cell killing [3, 9] -23.8% | activity, negative = cell killing [3, 10] -18.7% | activity, negative = cell killing [3, 11] -14.8% | outcome [4] | max response [5] 8.83% | outcome [6]

CC(C)CCOC(=O)c1ccc(N(C)C)cc1
inactive: outcome [1] | outcome [2] | activity, negative = cell killing [3, 8] -5.37% | activity, negative = cell killing [3, 9] -2.75% | activity, negative = cell killing [3, 10] -50% | activity, negative = cell killing [3, 11] -13.2% | outcome [4]

CC(=O)N(CC(O)CN(C(C)=O)c1c(I)c(C(=O)NCC(O)CO)c(I)c(C(=O)NCC(O)CO)c1I)c1c(I)c(C(=O)NCC(O)CO)c(I)c(C(=O)NCC(O)CO)c1I (centres undefined)
inactive: outcome [1] | outcome [2] | activity, negative = cell killing [3, 12] 4.37% | activity, negative = cell killing [3, 13] -1.18% | activity, negative = cell killing [3, 14] 15.1% | activity, negative = cell killing [3, 15] -9.07% | outcome [4]

CCCCOC(=O)c1ccc(N)cc1
active: Potency ([3]; tumour line A) 11.2 µM | Potency ([3]; tumour line B) 12.6 µM | Potency ([3]; tumour line C) 16.4 µM
inactive: outcome [1] | outcome [2] | activity, negative = cell killing [3, 9] -24.9% | outcome [4] | outcome [7] | max response [5] 15.7%

CC1CCc2cc(F)cc3c(=O)c(C(=O)O)cn1c23 (centres undefined)
inactive: outcome [1] | outcome [2] | activity, negative = cell killing [3, 8] -0.458% | activity, negative = cell killing [3, 9] -19% | activity, negative = cell killing [3, 10] -20.5% | activity, negative = cell killing [3, 11] -25.6% | outcome [4]
